Values joined by “and” are separate entries in the source; they are usually repeats but may differ in a detail not shown here. Equal entries are not always repeated. Results filed as inconclusive are left out. Some structures have more than one record in an assay (separate samples or runs), and their calls can disagree. Active and inactive are the calls of the source. Calls follow the shape of the dose curve; as a rule, active = well fitted inhibition curve with a large enough effect; inconclusive = small, poorly fitted or top-dose-only effect; inactive = flat fitted curve, though single readings scatter.
Legend:
[1] = system: CRL-7250; assay: Cytotoxic Profiling of Annotated Libraries Using Quantitative High-Throughput Screening (AID 1296008); details: Five cell lines viability, CellTiter-Glo ATP luminescence, 48-72 h; max response: stronger effect = lower value; as to max response: % is scaled to controls: 0 for no effect and ±100 for the full control effect
Summary of the method: (§1)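 Cytotoxicity was measured as CellTiter-Glo ATP luminescence, read after 10 min at room temperature. Compound treatment of the cells lasted 48 or 72 hr at 37 degrees Celsius in a qHTS format.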

[2] = system: HEK293; assay: as above; details: Five cell lines viability, CellTiter-Glo ATP luminescence, 48-72 h; max response: stronger effect = lower value
Summary of the method: as §1

[3] = system: KB-3-1; assay: as above; details: Five cell lines viability, CellTiter-Glo ATP luminescence, 48-72 h; max response: stronger effect = lower value
Summary of the method: as §1

[4] = system: MCC-13; assay: qHTS assay to identify novel small-molecules to repurpose for Merkel cell carcinoma treatment (AID 1296009); details: MCC and control cell lines, CellTiter-Glo viability, 72 h; series mostly up to 46 µM
Summary of the method: (§2)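 Cell viability, measured as CellTiter-Glo luminescence, was normalized between DMSO and no-cell wells. The cells had been exposed to 8- or 11-point compound dilutions for 72 hr at 37 degree celsius.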

[5] = system: MCC-26; assay: as above; details: MCC and control cell lines, CellTiter-Glo viability, 72 h; series mostly up to 46 µM
Summary of the method: as §2

[6] = system: HACAT; assay: as above; details: MCC and control cell lines, CellTiter-Glo viability, 72 h; series mostly up to 44.8 µM
Summary of the method: as §2

[7] = system: P94_40; assay: qHTS profiling for inhibitors of Plasmodium falciparum proliferation (AID 504749); details: P. falciparum in erythrocytes, SYBR Green DNA, 72 h; series mostly up to 28.7 µM
Summary of the method: (§3)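 SYBR Green fluorescence of parasite DNA, read after lysis and overnight dark incubation, measured growth over 72 h in erythrocyte culture at 0.3% parasitemia and 2.5% hematocrit. Data normalised to DMSO and 0.29 uM artemisinin, with plate-drift correction.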

[8] = system: SC27B; assay: as above; details: P. falciparum in erythrocytes, SYBR Green DNA, 72 h; series mostly up to 28.7 µM
Summary of the method: as §3

[9] = system: TAB109; assay: as above; details: P. falciparum in erythrocytes, SYBR Green DNA, 72 h; series mostly up to 28.7 µM
Summary of the method: as §3

[10] = system: TAB113; assay: as above; details: P. falciparum in erythrocytes, SYBR Green DNA, 72 h; series mostly up to 28.7 µM
Summary of the method: as §3

[11] = system: W2; assay: as above; details: P. falciparum in erythrocytes, SYBR Green DNA, 72 h; series mostly up to 28.7 µM
Summary of the method: as §3

[12] = system: HaCat; assay: Cytotoxic Profiling of Annotated Libraries Using Quantitative High-Throughput Screening (AID 1296008); details: Five cell lines viability, CellTiter-Glo ATP luminescence, 48-72 h; max response: stronger effect = lower value; as to max response: % is scaled to controls: 0 for no effect and ±100 for the full control effect
Summary of the method: as §1

[13] = system: NIH3T3; assay: as above; details: Five cell lines viability, CellTiter-Glo ATP luminescence, 48-72 h; max response: stronger effect = lower value
Summary of the method: as §1

[14] = system: PAD; assay: qHTS profiling for inhibitors of Plasmodium falciparum proliferation (AID 504749); details: P. falciparum in erythrocytes, SYBR Green DNA, 72 h; series mostly up to 28.7 µM
Summary of the method: as §3

[15] = system: PC15; assay: as above; details: P. falciparum in erythrocytes, SYBR Green DNA, 72 h; series mostly up to 28.7 µM
Summary of the method: as §3

[16] = system: PC26; assay: as above; details: P. falciparum in erythrocytes, SYBR Green DNA, 72 h; series mostly up to 28.7 µM
Summary of the method: as §3

[17] = system: PC49; assay: as above; details: P. falciparum in erythrocytes, SYBR Green DNA, 72 h; series mostly up to 28.7 µM
Summary of the method: as §3

[18] = system: TAB165; assay: as above; details: P. falciparum in erythrocytes, SYBR Green DNA, 72 h; series mostly up to 28.7 µM
Summary of the method: as §3

[19] = system: P93_24; assay: as above; details: P. falciparum in erythrocytes, SYBR Green DNA, 72 h; series mostly up to 28.7 µM
Summary of the method: as §3
Also: nearly all actives have a fitted effect of over 60% in size.
Potency is read from the fitted curve at half-maximal effect.

CN(C)C(=O)C(CCN1CCC(O)(c2ccc(Cl)cc2)CC1)(c1ccccc1)c1ccccc1
inactive: max response [1] -63.2% | Potency [4] | Potency [5]
active: Potency [2] 13.2 µM and 10.6 µM | Potency [3] 20.9 µM

CC(C(=O)O)c1cccc(C(=O)c2ccccc2)c1 (stereo not drawn)
inactive: outcome [6] | Potency [4] | Potency [5]

COc1ccccc1OCCNCC(O)COc1cccc2[nH]c3ccccc3c12 (stereo not drawn)
inactive: max response [1] 3.53% and -0.382% | max response [12] -11.1% | outcome [12] | max response [3] 1.19% and -0.545% | max response [13] -1.47% and -25.5% | outcome [6] | Potency [4] | Potency [5]
active: Potency [7] 10 µM | Potency [8] 12.6 µM | Potency [9] 10 µM | Potency [10] 10 µM | Potency [11] 4.78 µM

COc1nc(C)nc(Cl)c1NC1=NCCN1
inactive: Potency [7] | Potency [14] | Potency [15] | Potency [16] | Potency [17] | Potency [8] | Potency [9] | Potency [10] | Potency [18] | Potency [11] | max response [1] -8.35% | max response [2] -5.08% and -4.05% | outcome [12] | max response [13] -2.5% and 2.31% | outcome [6] | Potency [4] | Potency [5]

COc1cc2nc(N3CCN(C(=O)c4ccco4)CC3)nc(N)c2cc1OC
inactive: max response [12] -3.1% | max response [13] -23.2% | Potency [4] | Potency [5]

CCC1(c2ccccc2)C(=O)NCNC1=O
inactive: Potency [19] | Potency [7] | Potency [14] | Potency [15] | Potency [16] | Potency [17] | Potency [8] | Potency [9] | Potency [10] | Potency [18] | Potency [11]

OCCN1CCN(CCCN2c3ccccc3Sc3ccc(C(F)(F)F)cc32)CC1
active: Potency [19] 6.31 µM | Potency [7] 11.2 µM | Potency [14] 7.94 µM | Potency [15] 11.2 µM | Potency [16] 6.75 µM | Potency [8] 8.91 µM | Potency [9] 7.08 µM | Potency [10] 8.91 µM | Potency [18] 12.6 µM | Potency [11] 1.51 µM | Potency [13] 13.2 µM
inactive: max response [1] 1.65% | max response [12] -28.3% and -6.1% | Potency [4] | Potency [5]

Nc1c2c(nc3ccccc13)CCCC2
inactive: Potency [17] | Potency [8] | Potency [10] | outcome [1] | outcome [12] | outcome [3] | outcome [13] | outcome [6] | Potency [4] | Potency [5]
active: Potency [15] 12.6 µM | Potency [9] 8.91 µM | Potency [12] 26.4 µM

OCCN(CCO)c1nc(N2CCCCC2)c2nc(N(CCO)CCO)nc(N3CCCCC3)c2n1
inactive: outcome [6] | Potency [4] | Potency [5]

COc1ccccc1N1CCN(CC(O)COc2cccc3ccccc23)CC1 (stereo not drawn)
inactive: Potency [19] | Potency [7] | Potency [14] | Potency [15] | Potency [16] | Potency [17] | Potency [8] | Potency [9] | max response [1] 4.67% | max response [12] 3.01% | max response [13] 0.0963% | Potency [4] | Potency [5]

C[C@@H]1CC(=O)NN=C1c1ccc(NN=C(C#N)C#N)cc1
active: Potency [12] 18.7 µM
inactive: outcome [1] | max response [12] -5.36% and -8.18% | Potency [4] | Potency [5]

CNCCCC12CCC(c3ccccc31)c1ccccc12
inactive: Potency [14] | Potency [17] | Potency [8] | Potency [9] | Potency [10] | max response [12] -20.8% and 4.86% | Potency [4] | Potency [5]
active: Potency [11] 6.01 µM | Potency [2] 11.9 µM and 16.6 µM

CN1CCC(=C2c3ccccc3CC(=O)c3sccc32)CC1
inactive: Potency [15] | Potency [17] | max response [1] 4.7% and -3.04% | max response [12] 0.22% | outcome [12] | max response [3] -4.06% | max response [13] -5.39% | outcome [13] | outcome [6] | Potency [4] | Potency [5]
active: Potency [11] 1.2 µM

CN1C(C(=O)Nc2ccccn2)=C(O)c2ccccc2S1(=O)=O
inactive: Potency [19] | Potency [7] | Potency [14] | Potency [15] | Potency [16] | Potency [17] | Potency [8] | Potency [9] | Potency [10] | Potency [18] | Potency [11] | max response [1] -1.73% and 2.62% | max response [2] 3.98% | max response [12] 0.638% and -49.2% | max response [13] 1.34% | Potency [4] | Potency [5]

COc1cc2c(c(OC)c1OC)-c1ccc(OC)c(=O)cc1[C@@H](NC(C)=O)CC2
active: Potency [2] 18.8 nM | Potency [3] 23.1 nM and 1 nM | Potency [4] 0.0118 µM
inactive: Potency [19] | Potency [7] | Potency [14] | Potency [15] | Potency [16] | Potency [17] | Potency [8] | Potency [9] | Potency [10] | Potency [18] | max response [2] -105% | max response [12] -4.55% and -18.6% | max response [13] -60% | Potency [5]

Source: PubChem BioAssay (NCATS)
